# Screening results (PubChem)
# The full list was thinned out, with hits kept by preference.
# GluA2 TARP mod: modulators of AMPA receptor GluA2-stargazin complexes; O88602+P19491; HEK293 GluA2+stargazin, membrane potential dye (FDSS), glutamate EC50; hits were called plate by plate, in both directions; 40,000 tested, 3.5% active; calls only at 30 µM;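 active = any of four per-well response measures lying three or more SD from its plate-wide compound average, in either direction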
# GIRK2 activator: Activates human GIRK2-containing potassium channels; 34,000 tested, under 10 active; activation (% efficacy), % for hits at 37.5 µM; P48051; HEK293 GIRK2/NPY4 cells, thallium flux fluorescence;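 active = primary screen hit, no activity in plain HEK293 cells, and in GIRK2-only cells above 5% efficacy rising with concentration; inactive = the rest, including fluorescent compounds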;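 note: efficacy is normalized control-subtracted fluorescence 15 s after thallium addition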
# Target sequence (P48051 whole entry, looked up): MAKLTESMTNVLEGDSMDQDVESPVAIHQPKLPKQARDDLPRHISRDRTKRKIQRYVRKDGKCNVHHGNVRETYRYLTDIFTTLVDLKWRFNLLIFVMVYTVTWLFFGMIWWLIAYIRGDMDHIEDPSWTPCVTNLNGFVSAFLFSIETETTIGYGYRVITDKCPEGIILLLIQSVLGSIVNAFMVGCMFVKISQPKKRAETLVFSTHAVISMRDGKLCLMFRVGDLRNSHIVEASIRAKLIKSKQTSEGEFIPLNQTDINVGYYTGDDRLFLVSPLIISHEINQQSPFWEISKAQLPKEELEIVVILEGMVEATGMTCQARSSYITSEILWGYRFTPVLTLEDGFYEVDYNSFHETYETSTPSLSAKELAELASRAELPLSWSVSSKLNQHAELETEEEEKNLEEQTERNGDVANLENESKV
# Active calls of the source: *; i = inactive; . = not tested or not shown; + = active, no number; ! = repeats disagree.
SMILES,GluA2 TARP mod,GIRK2 activator
CCS(=O)(=O)c1ccc(C(=O)Nc2sc(C(=O)OC)c(C)c2C#N)cc1,+,i
O=c1ccc(-c2ccncc2)nn1CCCNS(=O)(=O)c1cccc(Cl)c1Cl,.,i
Cc1ccc(C(CNC(=O)COc2ccc3ccccc3c2)N(C)C)cc1 (stereo not given),+,i
Cc1ccc(OCC(=O)NCC(c2cccc3ccccc23)N2CCOCC2)cc1 (stereo not given),i,i
COc1ccc(CCNC(=O)Cn2cnc(C)cc2=O)cc1,i,i
Cc1ccnc(Nc2ccc(NCCNS(=O)(=O)c3ccc(F)cc3)nn2)c1,+,i
Cc1ccc(-n2nnc(C(=O)OCc3nc(-c4ccccc4C)oc3C)c2C)cc1,+,.
Cc1ccc2nc3c(cc(C(=O)NCCN4CCOCC4)n3C)c(=O)n2c1,i,i
O=C(NCC(c1cccs1)N1CCOCC1)c1c(F)cccc1Cl (stereo not given),i,i
O=C(Nc1ccc2c(c1)N(C(=O)C1CCCO1)CC2)c1ccc(C(F)(F)F)cc1 (stereo not given),+,i
CC(NC(=O)C(=O)c1c[nH]c2ccccc12)c1ccccc1 (stereo not given),+,.
O=C(CC1SC(=O)N(Cc2ccccc2)C1=O)Nc1ccc([N+](=O)[O-])cc1 (stereo not given),+,i
Cc1ccc(CNC(=O)C(=O)Nc2c(C(N)=O)oc3ccccc23)cc1,i,i
Cc1nc(N2CCCCC2)cc(N2CCN(C(=O)c3ncccn3)CC2)n1,i,i
Cn1c(=O)c2cc(C(=O)N3CCCC3)sc2n(C)c1=O,+,i
COC(=O)C1=C(C)NC(=O)NC1c1ccccc1OCc1ccccc1 (stereo not given),i,.
O=C(Nc1cccc(C(F)(F)F)c1)N1CCN(CCn2ccnc2)CC1,.,i
COc1ccc(NC(=O)CC2SC(=O)N(CC(=O)c3ccccc3)C2=O)cc1 (stereo not given),i,i
Cc1ccc(OCCCC(=O)Nc2ccccc2C(N)=O)c(C)c1,i,i
CN(C)CCN(C(=O)CCCS(=O)(=O)c1ccc(F)cc1)c1nc2ccc([N+](=O)[O-])cc2s1,+,.
Cc1cccc(NC2SC(=O)N(Cc3ccccc3)C2=O)c1 (stereo not given),+,i
COc1ccc(Cl)cc1C(=O)NCC(O)(c1cccs1)C1CC1 (stereo not given),+,i
COc1ccc(CCNC(=O)N2CCN(Cc3nc(-c4cccs4)cs3)CC2)cc1,i,i
CS(=O)(=O)c1ccc(CC(=O)Nc2ccccc2C#N)cc1,i,.
Fc1ccccc1Nc1nc(=S)[nH]c2ccccc12,i,i
SMILES,GluA2 TARP mod,GIRK2 activator
COc1ccc(S(=O)(=O)N2CCN(c3ccc(Nc4cccnc4)nn3)CC2)cc1,+,i
COC(=O)COc1ccc2c(c1)O/C(=C\c1cccs1)C2=O,+,.
COc1cc(C(=O)Oc2ccc3c(c2)O/C(=C\c2cccs2)C3=O)cc(OC)c1OC,i,.
COc1ccc(OC)c(-c2ccc(=O)n(CC(=O)N3CCN(c4ccccc4)CC3)n2)c1,i,i
CCOc1ccccc1NC(=O)c1ccc(=O)n(Cc2ccccc2Cl)c1,+,i
O=S(=O)(Nc1ccc2c(c1)N(S(=O)(=O)c1ccccc1)CCC2)c1ccc(F)cc1,i,.
Cc1cnc2c(c1SCCN1CCCCC1)c(=O)n(C)c(=O)n2C,+,i
COc1ccc(C(CNC(=O)C(=O)NCc2ccccc2OC)N2CCOCC2)cc1 (stereo not given),.,i
COc1ccc(S(=O)(=O)N2CCC3(CC2)NC(=O)N(Cc2ccccc2)C3=O)cc1,i,.
CC1(C)CCC2CC1(C)CN2C(=O)NC(=O)c1ccccc1 (stereo not given),i,i
O=C(NCCOc1ccc2nnc(-c3ccccc3)n2n1)C1CCCC1,i,i
CCOc1ccccc1-c1nc(COC(=O)c2nnn(-c3ccc(Cl)cc3)c2C)c(C)o1,+,.
Cc1nc(C)c(C(=O)N2CCN(c3nc4c(C)c(C)ccc4s3)CC2)s1,i,i
Cc1cc(C)c2sc(NC(=O)c3ccnn3C)nc2c1,.,i
O=C(CSc1nc(-c2ccccc2)[nH]c1S(=O)(=O)c1ccccc1)NC1CCCC1,i,i
CCN1CCc2c(sc(NC(=O)c3cc4ccccc4o3)c2-c2nc3ccccc3s2)C1,i,.
CCN1CC(c2nc3ccccc3n2CC(=O)N2CCCCC2)CC1=O (stereo not given),.,i
O=C(NCC(O)(c1cccs1)C1CC1)C1c2ccccc2Oc2ccccc21 (stereo not given),+,i
CC(=O)c1sc(NC(=O)Cc2ccc(S(C)(=O)=O)cc2)nc1-c1ccccc1,i,.
COC(=O)N1CCC(CNC(=O)CCc2ccccc2)CC1,+,i
COc1ccc2sc(N(CCN3CCOCC3)C(=O)c3cccc(F)c3)nc2c1,i,i
O=C(Nc1ccc(F)c(Cl)c1)N1CCC2(CC1)NC(=O)N(CCc1ccccc1)C2=O,+,i
COc1ccc(-c2nsc(C(=O)N3CCOCC3)c2N)cc1,.,i
CCN(C(=O)Cn1c(CNC(=O)c2ccco2)nc2ccccc21)c1ccccc1,.,i
COCCN1CCC(CNC(=O)COc2ccc3ccccc3c2)CC1,.,i
SMILES,GluA2 TARP mod,GIRK2 activator
Cc1cc(-c2nnc(NC(=O)c3cc4ccccc4o3)o2)nn1C,i,i
Cc1nc(NCCNC(=O)Nc2ccc(Cl)c(C(F)(F)F)c2)cc(-n2cccn2)n1,+,i
COC(=O)c1sccc1S(=O)(=O)N(CC(=O)Nc1cc(C)ccc1C)c1ccc(Cl)cc1,i,i
CCOc1ccc(NC(=O)NCC(O)(c2ccco2)C2CC2)cc1 (stereo not given),i,i
CCc1ccccc1NC(=O)C(=O)NCCc1ccc(Cl)cc1,i,i
O=C1CCc2cc(NC(=O)C3(c4ccc(F)cc4)CC3)cc3c2N1CC3,.,i
Cc1cccc(NC(=O)NCCOc2ccc(-c3cccs3)nn2)c1,i,i
O=C(COc1ccc(F)cc1)NCCS(=O)(=O)N1CCN(Cc2ccccc2)CC1,i,i
COc1ccc(-n2c(COc3ccc4c(c3)OCO4)nnc2SCC(=O)c2ccccc2)cc1,i,.
O=C(NCC(c1ccsc1)N1CCc2ccccc2C1)C1CC1 (stereo not given),+,i
CC(C)S(=O)(=O)c1ccc(CC(=O)N2CCC(c3cccs3)CC2)cc1,i,i
Cc1ccc(CNC(=O)c2cnc3c(c(C)nn3-c3ccc(F)cc3)c2Cl)cc1,i,i
O=C(Cn1c(CO)cnc1SCc1c(F)cccc1Cl)NC1CCCC1,+,i
O=C(c1ccc(F)cc1)N(CCCn1ccnc1)c1nc2ccccc2s1,i,i
COc1cc(/C=C/c2ccc3cccc(O)c3n2)ccc1O,+,.
O=C(CSc1nc(-c2ccco2)cc(C(F)(F)F)n1)N1CCCCCC1,+,.
CS(=O)(=O)N1CCC(C(=O)NCCN2CCN(C(=O)c3cccs3)CC2)CC1,i,i
COc1ccc(N2CCN(C(=O)c3ccc(S(=O)(=O)N4CCCC4)cc3)CC2)nn1,.,i
O=C(Cn1nc2c(c1NC(=O)CC1CCCCC1)CSC2)NCC1CCCO1 (stereo not given),i,i
